Among all 360,000 compounds or so, about 17,000 (4.7%) were called active. About 5% were inconclusive and are not listed. No stated cut-off is given here; in the data, active means activity change below about -50%; inconclusive means mostly about -30% to -49%; inactive means weaker than that. For the sample, actives were picked, then their nearest neighbours and some compounds at random.
Assay: qHTS for Inhibitors of Inflammasome Signaling: IL-1-beta AlphaLISA Primary Screen
Settings: THP-1 LPS/ATP IL-1B secretion, 16 h; at 57.5 µM, active compounds read low
Excerpt: Inflammasomes are a set of intracellular multi-protein complexes that enable autocatalytic activation of inflammatory caspases and drive the innate immune response to counter harmful agents. […] A qHTS assay, based on AlphaLISA technology, was developed to screen the Molecular Libraries Small Molecule Repository (MLSMR) to look for novel inflammasome inhibitors. The assay detects IL-1B using AlphaLISA anti-IL-1B acceptor and donor beads. A decreased emission signal, indicating reduced IL-1B secretion, is the desired outcome for this assay. NIH Chemical Genomics Center [NCGC] NIH Molecular Libraries Probe Centers Network [MLPCN] MLPCN Grant: MH095513 Assay Provider: Shyam Biswal Ph.D., Johns Hopkins University Immunity. 2012 Jul 27;37(1):85-95. PMID: 22819042 [2] Curr Pharm Des. 2012;18(16):2320-8. PMID: 22390695
Three microliters containing 3000 THP-1 cells were dispensed into the wells of solid, white, tissue culture treated Greiner 1,536-well plates. Library compounds and positive control, Glyburide, were pin-transferred (23 nL) by a Kalypsys pin-tool equipped with a 1,536-pin array, resulting in final compound concentration ranges of 2.5 nM to 57.5 uM. After 1 hr of cell culture incubation (37 °C, 5% CO2), 1 microL of 1 microg/mL lipopolysaccharide (250 ng/mL, final) and 5 mM ATP (1.25 mM, final) were added to stimulate the cells. After 16 hr of cell culture incubation with the compounds, 1.5 uL of anti-IL-1B acceptor beads (6 ug/mL, final) and biotinylated antibody (0.6 nM, final) were added to the plate, followed by a 1 hr incubation at ambient temperature. To detect the secreted IL-1B, 1.5 uL of AlphaLISA SA-Donor beads (24 ug/mL, final) were added, followed by 30 min of incubation in the dark at ambient temperature. The AlphaLISA signal was read by a PerkinElmer EnVision plate reader with an ultrasensitive luminescence detector and 1536 Plate HTS AlphaScreen aperture (excitation of 680nm and emission of 615nm).
For `NNC(=O)C1CCCn2c1nc1sc3c(c1c2=O)CCCC3` (stereo unspecified), the activity change was 0% (inactive). In the case of `CNC(=O)C[C@H]1C(=O)N(Cc2ccccc2)C[C@@H]1CSC`, the activity change is reported as -8.27% (inactive). For `CC1(C(=O)NS(=O)(=O)c2cccs2)CCN1C(=O)Cc1ccc(-c2ccccc2)cc1` (stereo unspecified), the activity change was 5.64% (inactive). In the case of `O=C(N[C@@H](Cc1c[nH]c2ccccc12)C(=O)O)OCC1c2ccccc2-c2ccccc21`, the activity change is reported as 4.34% (inactive). With `CC(Oc1cccc(NC(=O)c2cccs2)c1)C(=O)c1ccccc1` (stereo unspecified) the activity change was -60.1% (active). For `CCOC(=O)c1c(C(C#N)C#N)cc(C)nc1C`, the activity change was 17.2% (inactive). In the case of `O=C(CN1CCC(O)(c2ccccc2)CC1)Nc1ccc2c(c1)OCCO2`, the activity change is reported as -25.5% (inactive). With `COc1cc(OC)cc(C(=O)N[C@H](C(=O)OCC(=O)NC(C)c2ccccc2)C(C)C)c1` (stereo partly specified) the activity change was 0% (inactive). In the case of `COc1ccc(NS(=O)(=O)c2ccc(C)c(C(=O)NCC(c3cccs3)N3CCOCC3)c2)cc1` (stereo unspecified), the activity change is reported as 2.47% (inactive). For `Cc1cc(Br)cn2c(Cc3cccc(F)c3)c(-c3cccc(Br)c3)nc12`, the activity change was 25.5% (inactive). With `COc1ccccc1C(=O)NCCC(=O)NC1=NCCS1` the activity change was 22% (inactive). For `Cc1oc2c(c1C(=O)N1CCOCC1)C(=O)c1ccccc1C2=O`, the activity change was -0.813% (inactive). For `COc1ccc2c(c1)c(=Cc1ccc(N(C)C)cc1)c1cc(-c3ccccc3)[n+](C)n12`, the activity change was -118% (active). For `COc1ccc(Cn2c(C)c(C)c(C#N)c2NC(=O)Nc2ccc(F)cc2)cc1`, the activity change was 31.5% (inactive). For `CCCC(O)(c1ccc(OC)cc1)C(CN(C)C)c1ccccc1` (stereo unspecified), the activity change was -9.06% (inactive). In the case of `O=C(COc1ccc(Br)cc1)OCC(=O)c1ccc[nH]1`, the activity change is reported as -7.68% (inactive). In the case of `O=C(COc1ccc(Cl)cc1)NCCS(=O)(=O)N1CCN(c2ccc(F)cc2)CC1`, the activity change is reported as 0.652% (inactive). For `O=C(COc1nc2ccccc2nc1N1CCOCC1)NCC(F)(F)F`, the activity change was 0.929% (inactive). In the case of `O=C(Nc1ccccc1)c1nnsc1S(=O)(=O)c1ccc(Cl)cc1`, the activity change is reported as -53.3% (active). With `Cc1ccc(C(=O)/C=C/Nc2ccc(S(=O)(=O)Nc3onc(C)c3C)cc2)cc1` the activity change was 31.6% (inactive). In the case of `COc1cc(N/C=C2\CC(=O)NC(C)=C2C#N)cc(OC)c1OC`, the activity change is reported as 18.8% (inactive). For `Cc1ccc(OCC(=O)NC(C)c2ccccc2)cc1C` (stereo unspecified), the activity change was 9.86% (inactive). With `O=C(Nc1ccccc1)Nc1ccccc1C(=O)NCc1ccco1` the activity change was -56.9% (active). In the case of `COC1=NC2=NCCN2C(OC)=N1`, the activity change is reported as 0.792% (inactive). In the case of `CCc1ccccc1OCC(=O)Nc1nnc(C2CC2)s1`, the activity change is reported as -16.9% (inactive). In the case of `O=C1CC(C(=O)O)NC(=S)N1` (stereo unspecified), the activity change is reported as 3.02% (inactive). In the case of `COc1cccc(CNC(=O)c2n[nH]c3ccccc23)c1`, the activity change is reported as -5.24% (inactive). In the case of `CCOC1=C2[C@H]([C@H]3C(=O)N(c4ccccc4)C(=O)[C@H]3C1)[C@@H](c1ccccc1)N(S(=O)(=O)c1ccc(C)cc1)[C@H]2c1ccccc1`, the activity change is reported as 21.6% (inactive). For `CC(=O)Nc1ccc(CN2CCC(Oc3ccc(C(=O)N4CCCC4)cc3)CC2)cc1`, the activity change was 20.8% (inactive). For `C[C@H]1CN([C@@H](C)CO)C(=O)CCCn2nncc2CO[C@@H]1CN(C)S(=O)(=O)c1cccc(C#N)c1`, the activity change was 22.7% (inactive). For `S=C(NCCCc1ccccc1)Nc1ccc(Br)cc1`, the activity change was -85.8% (active). With `CC(CCc1ccccc1)NC(=O)c1cnc(Cl)c(Cl)c1` (stereo unspecified) the activity change was 12.3% (inactive). For `Cn1c(-c2ccccc2)c[n+]2c1CCCCC2`, the activity change was -10.2% (inactive). In the case of `O=C(NNC(=O)c1ccc2ccccc2c1)c1ccc(Cl)cc1`, the activity change is reported as -7.64% (inactive). For `COc1ccc(C2(O)C(=O)Nc3ccccc32)cc1` (stereo unspecified), the activity change was 16% (inactive). In the case of `Cc1ccc(N2NC(=O)/C(=C/C=C/c3ccco3)C2=O)cc1C`, the activity change is reported as -62.6% (active). In the case of `Cc1ccc(Nc2nc(Cl)c(C=O)s2)cc1`, the activity change is reported as -13.1% (inactive). In the case of `CCN(CC)C(=O)c1sc2nc(-c3ccccc3)ccc2c1N`, the activity change is reported as -57.4% (active). For `Cc1cc(F)ccc1S(=O)(=O)Nc1ccc(C(=O)N(C)Cc2ccco2)cc1`, the activity change was -8.26% (inactive). In the case of `COc1ccccc1-c1sc2ccccc2c1-c1ccc(Br)nc1`, the activity change is reported as 26.6% (inactive). For `C#CCN(C[C@H]1[C@H](OC(=O)NC2CCCC2)[C@H](OC(=O)NC2CCCC2)C[C@H]2C(=O)N(c3ccccc3)C(=O)[C@@H]12)S(=O)(=O)c1ccc(C)cc1`, the activity change was -9.89% (inactive). For `COc1ccccc1CNC(=O)COC(=O)CNS(=O)(=O)c1ccc(NC(C)=O)cc1`, the activity change was 32.4% (inactive). In the case of `N#C/C(=C\C1=C(N2CCOCC2)C(=C\c2ccccc2)/CC1)C(=O)Nc1ccccc1F`, the activity change is reported as 5.35% (inactive). With `CCN(C[C@H]1N[C@@](Cc2ccccc2)(C(=O)OC)[C@H]2C(=O)N(Cc3ccccc3)C(=O)[C@@H]12)C(=O)c1ccc(C)cc1` the activity change was -54.1% (active). In the case of `O=C(Nc1ccccc1F)c1cc(S(=O)(=O)N2CCCCC2)cs1`, the activity change is reported as 6.67% (inactive). For `CC12CCC(=O)N1C(C(=O)NCCN1C(=O)S/C(=C\c3ccccc3F)C1=O)CS2` (stereo unspecified), the activity change was -53.4% (active). In the case of `COc1ccc(/C=C/C(=O)Nc2c(C)nn(C)c2C)cc1COc1ccc(Br)cc1`, the activity change is reported as -24.2% (inactive). In the case of `CCOC(=O)C1C(=O)C=C(c2ccc(OC)cc2)CC1c1ccco1` (stereo unspecified), the activity change is reported as -62.8% (active). For `COCCCNCC(=O)Nc1sc(C)c(C)c1C(=O)OC`, the activity change was 0.516% (inactive). In the case of `Cc1ccc(C)c(NC(=S)NNC(=O)c2csc(C)c2)c1`, the activity change is reported as 12.4% (inactive). For `COc1cc(CNC2CCCCC2)c(Br)cc1OC1CCCC1`, the activity change was -64.3% (active). With `Cc1ccc(C)c(NC(CC(=O)c2ccccc2)C(=O)OCC(=O)c2cccs2)c1` (stereo unspecified) the activity change was 7.47% (inactive). For `OC[C@@H]1CN(Cc2ccc3c(c2)OCO3)C[C@H](n2cnc3c(NCc4ccco4)ncnc32)O1`, the activity change was 0.259% (inactive). With `Cc1cc(Nc2ccc(C)c(C)c2)n2ncnc2n1` the activity change was 3.66% (inactive). With `CCCC(=O)N1CCC1(C)C(=O)NCc1ccc(SC)cc1` (stereo unspecified) the activity change was 21.3% (inactive). With `CC(=O)Nc1ccc(C=CC(=O)c2ccc([N+](=O)[O-])cc2)cc1` the activity change was 1.95% (inactive). For `N#Cc1ccc(OCC(=O)Nc2nc(-c3ccccn3)cs2)cc1`, the activity change was 69.5% (inactive). For `CC1CCN(CC(O)COc2ccc(C(=O)c3ccccc3)cc2)CC1` (stereo unspecified), the activity change was -22.3% (inactive). In the case of `COc1cccc2cc(-c3cc(=O)oc4cc(C)c(O)cc34)oc12`, the activity change is reported as 0.212% (inactive). With `O=C(Nc1cccnc1)c1ccc(Cl)cc1[N+](=O)[O-]` the activity change was 0% (inactive). With `N#Cc1c(-c2ccc(F)cc2)nc(-c2ccccc2)[nH]c1=O` the activity change was 8.84% (inactive).

From PubChem BioAssay AID743279 (National Center for Advancing Translational Sciences (NCATS), 2014)
On the % scale 0 is the no-effect control and ±100 the full control effect.
